Inconclusive results are not listed. Entries that show only a call come without a potency. Activity calls are given as the source filed them. The call rests on the fitted dose curve; in most records, active means well fitted inhibition curve with a large enough effect; inconclusive means small, poorly fitted or top-dose-only effect; inactive means no such curve, though single readings can be large or run the other way.
Key:
[1] = test system: Zika virus NS2B-NS3 protease (unlinked complex); assay: Primary screen GU Rhodamine qHTS for Zika virus inhibitors: Unlinked NS2B-NS3 protease assay (AID 1347159); further: nearly all actives have a fitted effect of over 60% in size
Method in brief: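 Buffer 10 mM Tris-HCl pH 8.0, 0.01% Tween 20. Unlinked protease 25 nM; compound preincubation 15 min, RT, protected from light. Substrate Rhod110, 1.5 microM; ~15% conversion in 15 min.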

[2] = test system: Zika virus NS2B-NS3 protease (linked construct); assay: Primary screen NINDS Rhodamine qHTS for Zika virus inhibitors (AID 1347160); further: nearly all actives have a fitted effect of over 55% in size
Method in brief: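 Aprotinin served as in-plate control. Conditions: 25 nM linked NS2B-NS3, pH 8.0 Tris buffer, titrated compounds, 15 min preincubation and 15 min reaction with 1.5 microM Rhod110 substrate at room temperature.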
Potency means the concentration at half of the fitted maximal effect.

| Structure (SMILES) | Potency [1] | Potency [2] |
| --- | --- | --- |
| O=C(c1ccccc1)c1c(O)cc(O)cc1O[C@@H]1O[C@H](CO)[C@@H](O)[C@H](O)[C@H]1O | inactive | inactive |
| Cc1cc(C(=O)Cn2cc(C#N)ccc2=O)c(C)n1Cc1ccccc1 | inactive | inactive |
| COc1ccc(C[C@H]2COC(=O)[C@@H]2Cc2ccc(O[C@@H]3O[C@H](CO)[C@@H](O)[C@H](O)[C@H]3O)c(OC)c2)cc1OC | inactive | inactive |
| COc1cc(NC(=O)c2cccc(-n3cc(NC(=O)Nc4cccc(C)c4)cn3)c2)cc(OC)c1OC | inactive | inactive |
| Cn1cc(-c2cnn3c(N)c(Br)c(C4CCCNC4)nc23)cn1 (configuration not stated) | inactive | inactive |
| CC#CCn1c(N2CCCC(N)C2)nc2c1c(=O)n(Cc1nc(C)c3ccccc3n1)c(=O)n2C (configuration not stated) | inactive | inactive |
| Cc1noc(C)c1-c1cc(O)cc(C(O)c2ccccc2)c1 (configuration not stated) | inactive | inactive |
| OC1(CN2CCC(COc3noc4cccc(O[C@@H]5CCOC5)c34)CC2)CCOCC1 | inactive | inactive |
| C=C1CC[C@@H]2[C@](C)(CO)[C@H](O)CC[C@@]2(C)[C@@H]1/C=C/C1=CCOC1=O | inactive | inactive |
| C=CC(=O)N1CCN(C(=O)CNc2cc(-c3ccccc3Cl)c(Cl)cc2OC)CC1 | inactive | inactive |
| O=C(Nc1ccnc(NC(=O)C2CC2)c1)c1c(Cl)cccc1Cl | inactive | inactive |
| CC(C)=CCCC1(C)/C=C/C(OC(=O)C=C(C)C)C(C)(O)/C=C/C(=O)/C(CO)=C\C1 (configuration not stated) | inactive | inactive |
| Cn1ncc(Cl)c1-c1cc(C(=O)N[C@H](CN)Cc2cccc(F)c2)sc1Cl | inactive | inactive |
| COc1cc(/C=C2\CCCN([C@@H](C)c3ccc(F)cc3)C2=O)ccc1-n1cnc(C)c1 | inactive | inactive |
| O=S(=O)(N[C@H]1CCCC[C@@H]1N1CCOCC1)c1ccc(Cl)cc1 | inactive | inactive |
| O=c1cc(N2CCOCC2)nc2c3ccccc3ccn12 | inactive | inactive |
| CCC(C)/C=C(C)/C=C/C1=CC2=C(Cl)C(=O)C(C)(OC(C)=O)C(=O)C2(O)C(OC)O1 (configuration not stated) | 28.2 µM (active) | 11.2 µM (active) |
| CCN1CCN(Cc2ccc(C(=O)Nc3ccc(C)c(Oc4ccc5c(c4)CC(=O)N5)c3)cc2C(F)(F)F)CC1 | inactive | inactive |

| Structure (SMILES) | Potency [1] | Potency [2] |
| --- | --- | --- |
| c1cc(NCCc2c[nH]c3ccccc23)cc(Nc2ccncc2)c1 | inactive | inactive |
| CC(C)=CCC/C(C)=C/COCC1OC(n2ccc(=O)[nH]c2=O)C(O)C1O (configuration not stated) | inactive | inactive |
| COC(=O)C[C@H]1[C@]2(C)C3=C(C)[C@H](c4ccoc4)C[C@H]3O[C@@H]2[C@H](O)C2[C@](C)(C(=O)OC)C=CC(=O)[C@@]21C (some centres not stated) | inactive | inactive |
| COC(=O)C(Cc1ccc(OCCn2c(=O)sc3cc(C(=O)c4ccccc4)ccc32)cc1)C(=O)OC | inactive | inactive |
| COc1cc(C(C)=O)c(OC)c2c1OC(C)(C)C=C2 | inactive | inactive |
| C=C1C(=O)O[C@@H]2/C=C(\CO)CC/C=C(\CO)[C@H](OC(C)=O)C(OC(=O)C(C)CC)C12 (some centres not stated) | inactive | inactive |
| Clc1cccc(COc2cncc(N3CCNCC3)n2)c1 | inactive | inactive |
| CN(CC1COCCO1)S(=O)(=O)Nc1ccc2ccc3ncc(-c4cnn(C)c4)cc3c(=O)c2c1 (configuration not stated) | inactive | inactive |
| C#CC(=O)N(c1ccc(OC)cc1OC)C(C(=O)NCC(=O)OCC)c1cccs1 (configuration not stated) | inactive | inactive |
| Cc1[nH]c2ccccc2c1CCNCc1ccc(/C=C/C(=O)NO)cc1 | inactive | inactive |
| Cc1ccc(C2(C(=O)N3CCC(n4nc(-c5ccccc5)oc4=O)CC3)CC2)cc1 | inactive | inactive |
| O=C(Nc1ccc(Cl)cc1)c1ccccc1NCc1ccncc1 | inactive | inactive |
| O=C(O)C1=CO[C@@H](O[C@@H]2O[C@H](CO)[C@@H](O)[C@H](O)[C@H]2O)[C@@H]2C(CO)=CC[C@H]12 | inactive | inactive |
| CCCCC1CCN(CCCN2C(=O)CCc3ccccc32)CC1 | inactive | inactive |
| C=CS(=O)(=O)NC1CCN(C(=O)CNc2cc(I)c(Cl)cc2OC)CC1 | inactive | inactive |
| CC(C)c1cc2c(N3CCN(C4=NCC(C)(C)S4)CC3)ncnc2s1 | inactive | inactive |
| C[C@H](Nc1cc2c(-c3ccc4c(c3)OCO4)noc2cn1)c1ccccc1 | inactive | inactive |
| O=C(NCCO)c1cccc(-c2cc(Nc3ccc(OC(F)(F)F)cc3)ncn2)c1 | inactive | inactive |

Reference: PubChem BioAssay (NCATS)
